Experimental data taken from PubChem BioAssay (EPA / NIEHS).
The source made the active and inactive calls. The calls were made as follows: active = hit-call score of the fitted dose curve at least 0.9, where 1 is the maximum; inactive = score below 0.9.

Assays:
[1] = read-out: Tumor necrosis factor receptor superfamily member 6 (Homo sapiens) (UniProt P25445); assay: LTEA_HepaRG_FAS: Life Technologies and Expression Analysis (LTEA) Assay for Fas cell surface death receptor (FAS) using HepaRG (AID 2283447); conditions: mRNA level, 48 h; actives raise or lower the signal
Outline: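 FAS transcript level was measured by TaqMan qRT-PCR against three housekeeping genes after 48 h chemical exposure. Cells were HepaRG, 0.5% DMSO vehicle, with a top concentration of 100 uM and half-log dilutions over eight points, in duplicate.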

[2] = read-out: Fatty acid synthase (Homo sapiens) (UniProt P49327); assay: LTEA_HepaRG_FASN: Life Technologies and Expression Analysis (LTEA) Assay for Fatty Acid Synthase (FASN) using HepaRG (AID 2283448); conditions: mRNA level, 48 h; actives raise or lower the signal
Outline: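 Differentiated human HepaRG cells were exposed for 48 h in serum-free induction medium to eight half-log concentrations up to 100 uM in 0.5% DMSO, in duplicate. FASN mRNA was quantified by TaqMan qRT-PCR, normalized to ACTB/GAPDH/POLR2A, and fitted bidirectionally against DMSO.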

[3] = read-out: Cyclin D2 (CCND2), CCND2 (gene 894); assay: LTEA_HepaRG_CCND2: Life Technologies and Expression Analysis (LTEA) Assay for Cyclin D2 (CCND2) using HepaRG (AID 2283449); conditions: mRNA level, 48 h; actives raise or lower the signal
Outline: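 Read-out is CCND2 mRNA level measured by qRT-PCR in human HepaRG liver cells and normalised to three housekeeping genes. Chemicals were applied for 48 h at up to 100 uM, with gain or loss fitted relative to 0.5% DMSO.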

[4] = read-out: Cyclin Dependent Kinase Inhibitor 1A (CDKN1A), CDKN1A (gene 1026); assay: LTEA_HepaRG_CDKN1A: Life Technologies and Expression Analysis (LTEA) Assay for Cyclin Dependent Kinase Inhibitor 1A (CDKN1A) using HepaRG (AID 2283450); conditions: mRNA level, 48 h; actives raise or lower the signal
Outline: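 Cryopreserved HepaRG cells were plated and cultured 48 h, then switched to serum-free induction medium. Chemicals (eight half-log concentrations, top 100 uM, 0.5% DMSO) were applied for 48 h. Lysates underwent qRT-PCR for CDKN1A with housekeeping normalization.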

[5] = read-out: Cyclin D1 (CCND1), CCND1 (gene 595); assay: LTEA_HepaRG_CCND1: Life Technologies and Expression Analysis (LTEA) Assay for Cyclin D1 (CCND1) using HepaRG (AID 2283451); conditions: mRNA level, 48 h; actives raise or lower the signal;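 as to AC50: TaqMan qRT-PCR transcript level normalised to ACTB GAPDH and POLR2A housekeeping genes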
Outline: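 Human liver HepaRG line; 48 h dosing, 8 conc. ≤100 uM, 0.5% DMSO; TaqMan qRT-PCR mRNA, 3 housekeeping genes; bidirectional curve fit vs DMSO.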

[6] = read-out: catalase (CAT), CAT (gene 847); assay: LTEA_HepaRG_CAT: Life Technologies and Expression Analysis (LTEA) Assay for catalase (CAT) using HepaRG (AID 2283452); conditions: mRNA level, 48 h; actives raise or lower the signal;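 as to AC50: TaqMan qRT-PCR signal normalized to ACTB GAPDH and POLR2A housekeeping genes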
Outline: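 Expression of CAT was quantified by TaqMan qRT-PCR with ACTB/GAPDH/POLR2A normalization after 48 h chemical exposure of HepaRG. Eight-point half-log series, top 100 uM, in 0.5% DMSO; gain or loss fitted against vehicle.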

[7] = read-out: flavin-containing dimethylaniline monooxygenases 3 (FMO3), FMO3 (gene 2328); assay: LTEA_HepaRG_FMO3: Life Technologies and Expression Analysis (LTEA) Assay for flavin-containing dimethylaniline monooxygenases 3 (FMO3) using HepaRG (AID 2283453); conditions: mRNA level, 48 h; actives raise or lower the signal;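 as to AC50: FMO3 transcript by TaqMan qRT-PCR normalized to ACTB GAPDH and POLR2A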
Outline: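 HepaRG, 48 h exposure, 8-pt half-log series from 100 uM, 0.5% DMSO vehicle, duplicates; FMO3 transcript by Fluidigm TaqMan qRT-PCR, housekeeping-normalized; gain/loss fit vs DMSO.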

[8] = read-out: Cytochrome P450 (CYP1A1), CYP1A1 (gene 1543); assay: LTEA_HepaRG_CYP1A1: Life Technologies and Expression Analysis (LTEA) Assay for Cytochrome P450 (CYP1A1) using HepaRG (AID 2283454); conditions: mRNA level, 48 h; actives raise or lower the signal
Outline: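 Induction of CYP1A1 mRNA in a human hepatic cell line was measured 48 h after dosing, with 1 mM phenobarbital as induction positive control and 0.5% DMSO vehicle as baseline for bidirectional curve fitting.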

[9] = read-out: CFLAR gene, CFLAR (gene 8837); assay: LTEA_HepaRG_CFLAR: Life Technologies and Expression Analysis (LTEA) Assay for CFLAR gene using HepaRG (AID 2283455); conditions: mRNA level, 48 h; actives raise or lower the signal
Outline: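 HepaRG, 48 h exposure, 8-pt conc-response (100 uM top, half-log), 0.5% DMSO vehicle, duplicates. CFLAR expression by qRT-PCR; ACTB/GAPDH/POLR2A normalization; gain or loss fit vs DMSO baseline.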

[10] = read-out: Forkhead box O1 (FOXO1), FOXO1 (gene 2308); assay: LTEA_HepaRG_FOXO1: Life Technologies and Expression Analysis (LTEA) Assay for Forkhead box O1 (FOXO1) using HepaRG (AID 2283456); conditions: mRNA level, 48 h; actives raise or lower the signal
Outline: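 Readout is FOXO1 transcript level by multiplexed qRT-PCR against three housekeeping genes, curve-fitted in both directions relative to 0.5% DMSO vehicle. Human HepaRG cultures received chemicals for 48 h, up to 100 uM in half-log steps.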

[11] = read-out: growth arrest and DNA damage 45 (GADD45A), GADD45A (gene 1647); assay: LTEA_HepaRG_GADD45A: Life Technologies and Expression Analysis (LTEA) Assay for growth arrest and DNA damage 45 (GADD45A) using HepaRG (AID 2283458); conditions: mRNA level, 48 h; actives raise or lower the signal
Outline: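 Differentiated HepaRG cells were exposed in duplicate for 48 h in serum-free induction medium to 8-point half-log concentrations up to 100 uM in 0.5% DMSO. GADD45A mRNA was measured by TaqMan qRT-PCR, normalized to ACTB, GAPDH and POLR2A, with bidirectional fitting versus DMSO.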

[12] = read-out: Forkhead box O3 (FOXO3), FOXO3 (gene 2309); assay: LTEA_HepaRG_FOXO3: Life Technologies and Expression Analysis (LTEA) Assay for Forkhead box O3 (FOXO3) using HepaRG (AID 2283459); conditions: mRNA level, 48 h; actives raise or lower the signal
Outline: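 HepaRG, 48 h post-dose; 8 conc., half-log from 100 uM, 0.5% DMSO, duplicates; serum-free induction medium. Readout: FOXO3 mRNA, TaqMan qRT-PCR, housekeeping-normalized. Bidirectional curve fit vs DMSO baseline.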

[13] = read-out: ABC Transporter (ABCB1), ABCB1 (gene 5243); assay: LTEA_HepaRG_ABCB1: Life Technologies and Expression Analysis (LTEA) Assay for ABC Transporter (ABCB1) using HepaRG (AID 2283460); conditions: mRNA level, 48 h; actives raise or lower the signal
Outline: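 Expression of ABCB1 was quantified by qRT-PCR against three housekeeping genes after human HepaRG cultures received test chemicals for 48 hours. Concentrations spanned eight half-log steps topping at 100 uM in 0.5% DMSO; gain or loss of signal was fitted relative to vehicle.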

[14] = read-out: growth arrest and DNA damage 45 (GADD45B), GADD45B (gene 4616); assay: LTEA_HepaRG_GADD45B: Life Technologies and Expression Analysis (LTEA) Assay for growth arrest and DNA damage 45 (GADD45B) using HepaRG (AID 2283461); conditions: mRNA level, 48 h; actives raise or lower the signal
Outline: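 Values are bidirectional concentration-response fits against 0.5% DMSO controls. Underlying data: qRT-PCR mRNA levels in human HepaRG liver cells treated 48 h in serum-free induction medium, eight concentrations topping at 100 uM.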

[15] = read-out: ABC Transporter (ABCC3), ABCC3 (gene 8714); assay: LTEA_HepaRG_ABCC3: Life Technologies and Expression Analysis (LTEA) Assay for ABC Transporter (ABCC3) using HepaRG (AID 2283462); conditions: mRNA level, 48 h; actives raise or lower the signal
Outline: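 Differentiated HepaRG liver cells receive test chemicals at eight concentrations (max 100 uM) for 48 h. Expression of ABCC3 is quantified by qRT-PCR against ACTB, GAPDH and POLR2A, and activity is fitted in both directions against the DMSO control.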

[16] = read-out: ABC Transporter (ABCB11), ABCB11 (gene 8647); assay: LTEA_HepaRG_ABCB11: Life Technologies and Expression Analysis (LTEA) Assay for ABC Transporter (ABCB11) using HepaRG (AID 2283463); conditions: mRNA level, 48 h; actives raise or lower the signal
Outline: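 ABCB11 transcript levels are read by Fluidigm TaqMan qRT-PCR after 48 h chemical treatment of human HepaRG cells. Concentrations span 100 uM downward in half-log steps with 0.5% DMSO; gain or loss is fitted against DMSO controls.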

[17] = read-out: ABC Transporter (ABCC2), ABCC2 (gene 1244); assay: LTEA_HepaRG_ABCC2: Life Technologies and Expression Analysis (LTEA) Assay for ABC Transporter (ABCC2) using HepaRG (AID 2283464); conditions: mRNA level, 48 h; actives raise or lower the signal
Outline: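 Gene expression of ABCC2 was determined by qRT-PCR in HepaRG cells exposed 48 h to chemicals (highest 100 uM, half-log dilutions). Activity was fitted in both directions relative to 0.5% DMSO vehicle.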

[18] = read-out: Broad substrate specificity ATP-binding cassette transporter ABCG2 (Homo sapiens) (UniProt Q9UNQ0); assay: LTEA_HepaRG_ABCG2: Life Technologies and Expression Analysis (LTEA) Assay for ABC Transporter (ABCG2) using HepaRG (AID 2283465); conditions: mRNA level, 48 h; actives raise or lower the signal
Outline: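 Read-out is ABCG2 mRNA induction or loss quantified by qRT-PCR after 48 h chemical treatment of human HepaRG cells, normalized to three housekeeping genes. Concentrations reached 100 uM top in half-log steps; fitting was bidirectional against 0.5% DMSO.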

[19] = CEETOX_H295R_PROG: CeeTox H295R High-throughput Steroidogenesis Assay for Progesterone (PROG) (AID 2283442); conditions: actives raise or lower the signal;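 as to AC50: human H295R adrenal cells primed with 10 µM forskolin before dosing; progesterone secreted into medium by H295R cells measured by HPLC-MS/MS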
Outline: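 Adrenal H295R line, forskolin-stimulated (10 uM, 48 h) before dosing. 48 h exposure, 0.1% DMSO vehicle. Secreted progesterone by reverse-phase HPLC with ESI+ MS/MS quantification; DMSO-normalised bidirectional curve fit.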

[20] = CEETOX_H295R_TESTO: CeeTox H295R High-throughput Steroidogenesis Assay for Testosterone (TESTO) (AID 2283457); conditions: actives raise or lower the signal
Outline: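 Testosterone synthesis is assessed in human adrenocortical H295R cells after 48 h of chemical exposure, using HPLC-MS/MS of extracted medium. Activity is fitted in both directions against DMSO control.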

Measured: AC50

Chain of Fatty acid synthase (Homo sapiens) (P49327 whole entry, looked up): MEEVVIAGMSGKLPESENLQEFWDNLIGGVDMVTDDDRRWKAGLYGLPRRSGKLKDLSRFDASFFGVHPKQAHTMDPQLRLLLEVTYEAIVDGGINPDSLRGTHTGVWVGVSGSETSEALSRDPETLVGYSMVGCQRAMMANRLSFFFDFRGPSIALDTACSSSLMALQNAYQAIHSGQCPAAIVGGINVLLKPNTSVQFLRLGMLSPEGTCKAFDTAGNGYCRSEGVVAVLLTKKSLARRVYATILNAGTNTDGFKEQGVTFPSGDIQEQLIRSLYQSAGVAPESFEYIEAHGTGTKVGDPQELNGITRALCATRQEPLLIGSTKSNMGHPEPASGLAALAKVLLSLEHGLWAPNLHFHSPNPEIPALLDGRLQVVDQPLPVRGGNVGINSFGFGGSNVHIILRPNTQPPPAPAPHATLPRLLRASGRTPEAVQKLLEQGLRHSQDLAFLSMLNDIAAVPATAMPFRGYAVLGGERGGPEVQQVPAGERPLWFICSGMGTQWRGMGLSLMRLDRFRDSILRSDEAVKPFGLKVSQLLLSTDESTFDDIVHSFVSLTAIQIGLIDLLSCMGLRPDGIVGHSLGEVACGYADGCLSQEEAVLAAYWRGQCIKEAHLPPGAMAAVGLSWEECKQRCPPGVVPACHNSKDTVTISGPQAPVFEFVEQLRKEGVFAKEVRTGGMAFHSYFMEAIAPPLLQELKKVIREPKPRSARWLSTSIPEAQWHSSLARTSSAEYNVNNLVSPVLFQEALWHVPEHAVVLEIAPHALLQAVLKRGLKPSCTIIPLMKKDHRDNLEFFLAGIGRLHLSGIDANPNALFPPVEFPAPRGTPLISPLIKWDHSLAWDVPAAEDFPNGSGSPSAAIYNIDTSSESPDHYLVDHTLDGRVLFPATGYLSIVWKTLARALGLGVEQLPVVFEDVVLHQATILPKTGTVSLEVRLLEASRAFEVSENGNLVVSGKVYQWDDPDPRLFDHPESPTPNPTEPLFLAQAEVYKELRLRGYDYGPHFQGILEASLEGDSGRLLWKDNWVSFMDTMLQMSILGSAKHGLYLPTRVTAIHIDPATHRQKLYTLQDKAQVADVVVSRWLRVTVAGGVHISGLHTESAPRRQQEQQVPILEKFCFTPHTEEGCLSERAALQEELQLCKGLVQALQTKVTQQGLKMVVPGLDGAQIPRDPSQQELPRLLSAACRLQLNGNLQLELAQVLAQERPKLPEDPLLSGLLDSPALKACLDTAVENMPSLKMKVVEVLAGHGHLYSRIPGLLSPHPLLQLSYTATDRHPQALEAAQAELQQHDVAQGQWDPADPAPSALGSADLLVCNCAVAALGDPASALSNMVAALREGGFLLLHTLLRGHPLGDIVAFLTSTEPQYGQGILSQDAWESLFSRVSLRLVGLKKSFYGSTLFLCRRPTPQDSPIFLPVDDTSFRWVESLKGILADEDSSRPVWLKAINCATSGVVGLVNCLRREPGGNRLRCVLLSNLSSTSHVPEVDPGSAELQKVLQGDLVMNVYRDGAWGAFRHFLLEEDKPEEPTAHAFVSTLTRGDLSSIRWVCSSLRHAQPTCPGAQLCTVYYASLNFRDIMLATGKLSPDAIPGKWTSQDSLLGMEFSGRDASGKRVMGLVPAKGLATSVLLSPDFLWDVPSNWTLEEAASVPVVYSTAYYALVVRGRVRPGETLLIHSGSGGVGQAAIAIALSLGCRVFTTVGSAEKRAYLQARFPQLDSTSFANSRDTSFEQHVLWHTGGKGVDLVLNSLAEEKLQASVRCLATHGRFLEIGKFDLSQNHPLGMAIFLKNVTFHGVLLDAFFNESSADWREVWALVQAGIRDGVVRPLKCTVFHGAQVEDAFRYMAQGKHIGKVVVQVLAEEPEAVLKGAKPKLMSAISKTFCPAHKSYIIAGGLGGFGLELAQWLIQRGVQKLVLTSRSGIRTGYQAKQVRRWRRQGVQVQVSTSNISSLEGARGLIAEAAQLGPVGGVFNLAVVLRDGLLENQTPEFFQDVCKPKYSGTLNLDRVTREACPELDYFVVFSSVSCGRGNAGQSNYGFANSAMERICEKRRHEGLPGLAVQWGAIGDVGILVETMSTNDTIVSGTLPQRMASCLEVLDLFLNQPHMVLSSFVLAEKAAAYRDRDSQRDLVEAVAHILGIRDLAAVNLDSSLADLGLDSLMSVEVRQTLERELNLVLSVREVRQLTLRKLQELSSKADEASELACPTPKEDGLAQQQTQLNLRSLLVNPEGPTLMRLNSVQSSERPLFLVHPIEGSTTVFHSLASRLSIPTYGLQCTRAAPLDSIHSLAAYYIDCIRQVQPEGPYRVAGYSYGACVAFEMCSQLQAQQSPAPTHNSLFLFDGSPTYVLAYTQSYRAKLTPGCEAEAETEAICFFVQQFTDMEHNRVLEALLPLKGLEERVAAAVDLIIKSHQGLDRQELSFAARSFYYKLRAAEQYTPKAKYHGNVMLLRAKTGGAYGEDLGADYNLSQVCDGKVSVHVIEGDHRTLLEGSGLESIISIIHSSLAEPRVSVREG
Chain of Broad substrate specificity ATP-binding cassette transporter ABCG2 (Homo sapiens) (Q9UNQ0 whole entry, looked up): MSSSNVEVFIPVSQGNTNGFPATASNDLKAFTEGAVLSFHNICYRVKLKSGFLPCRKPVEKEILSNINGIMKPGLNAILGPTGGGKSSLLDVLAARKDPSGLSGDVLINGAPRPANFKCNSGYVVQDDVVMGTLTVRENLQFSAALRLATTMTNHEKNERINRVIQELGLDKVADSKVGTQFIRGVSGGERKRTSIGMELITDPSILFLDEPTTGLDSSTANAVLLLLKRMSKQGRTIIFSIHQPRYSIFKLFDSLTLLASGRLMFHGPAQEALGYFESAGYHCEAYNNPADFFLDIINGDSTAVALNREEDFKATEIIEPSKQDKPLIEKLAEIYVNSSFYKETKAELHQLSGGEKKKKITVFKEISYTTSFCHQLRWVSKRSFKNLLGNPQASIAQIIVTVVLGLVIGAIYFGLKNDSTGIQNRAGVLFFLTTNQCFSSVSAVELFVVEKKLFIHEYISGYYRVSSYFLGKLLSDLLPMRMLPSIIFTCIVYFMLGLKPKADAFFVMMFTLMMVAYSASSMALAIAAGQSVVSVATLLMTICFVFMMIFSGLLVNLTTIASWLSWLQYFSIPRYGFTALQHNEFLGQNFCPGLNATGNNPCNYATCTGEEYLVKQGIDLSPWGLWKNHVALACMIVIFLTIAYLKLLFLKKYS

Cc1ccc(-c2cc(C(F)(F)F)nn2-c2ccc(S(N)(=O)=O)cc2)cc1
active: [1] 84.5 µM | [2] 76.7 µM | [6] 83.6 µM | [7] 76.8 µM | [8] 12.5 µM | [9] 78.3 µM | [10] 77.2 µM | [12] 93.6 µM | [13] 82.2 µM | [17] 85 µM
inactive: [3] | [4] | [5] | [11] | [14] | [15] | [16] | [18]

Nc1nc(Cl)nc2c1ncn2[C@H]1C[C@H](O)[C@@H](CO)O1
inactive: [3] | [9]
active: [19] 0.128 µM | [1] 0.209 µM | [2] 1.59 µM | [4] 0.168 µM | [5] 3.49 µM | [6] 0.887 µM | [7] 2.05 µM | [8] 0.749 µM | [11] 0.263 µM | [12] 2.18 µM | [13] 1.39 µM | [14] 0.447 µM | [15] 0.987 µM | [17] 1.12 µM

CCC(C)N(C)C(=O)c1cc2ccccc2c(-c2ccccc2Cl)n1 (stereo unspecified)
active: [19] 3.89 µM | [8] 37.7 µM | [13] 5.38 µM | [17] 7.48 µM
not listed: [5] | [16] | [18]
inactive: all other assays above

O=C(O)CN(CC(=O)O)CC(=O)O
active: [8] 79.4 µM
not listed: [10] | [16] | [18] | [20]
inactive: all other assays above

CN(C)C(=O)NC1(c2ccccc2)CCN(CCC[C@]2(c3ccc(Cl)c(Cl)c3)CCCN(C(=O)c3ccccc3)C2)CC1
inactive: [19] | [1] | [3] | [8] | [9] | [12] | [13] | [15]
active: [2] 16.5 µM | [4] 18.4 µM | [6] 18.8 µM | [7] 18.8 µM | [10] 18.7 µM | [11] 12.5 µM | [14] 20.3 µM | [16] 23.6 µM | [17] 19.4 µM

S=c1[nH]c2ccccc2s1
active: [8] 10.1 µM
not listed: [5] | [10] | [20]
inactive: all other assays above
